# Assay results from PubChem BioAssay.
# Values without a mark were called inactive. The source made the active and inactive calls.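 Rule for the calls: active = inhibition at or above 50% relative to wild type and mutant plate controls; inactive = inhibition below 50%.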
# Experiment: inhibitors of Chlamydomonas gravitaxis, primary screen, whole organism, Chlamydomonas reinhardtii, WT vs cilia-less mutant, absorbance, 96-well (AID 463189);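 note: 0% = wild type cc124 cells in DMSO and 100% = ciliumless bld1 mutant cells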
# Settings: OD600 absorbance, 2 days, at 10 µM, hits give high values
row,Compound,inhibition
1,CCCN1CCC[C@H](c2cccc(O)c2)C1,0.621%
2,Nc1ccncc1,14.4%
3,C#CCN[C@H](C)Cc1ccccc1,20.4%
4,Oc1ccc2c3c1O[C@H]1c4[nH]c5ccccc5c4C[C@@]4(O)C(C2)N(CC2CC2)CCC314 (stereo not given in full),3.32%
5,CC(=O)OCC1=C(C(=O)[O-])N2C(=O)[C@@H](NC(=O)CCC[C@@H](N)C(=O)[O-])[C@H]2SC1.[Zn+2],3.46%
6,CN1C2CCC1CC(OC(=O)c1cc(Cl)cc(Cl)c1)C2 (stereo not given),116% (active)
7,CC(C)(O)[C@@H]1[C@H]2OC(=O)[C@@H]1[C@]1(O)C[C@H]3O[C@]34C(=O)O[C@H]2[C@]14C (tested in a mixture with another compound),-1.93%
8,NC(N)=NOCC[C@H](N)C(=O)O,-0.094%
9,C[C@H](Cc1ccc2c(c1)OC(C(=O)O)(C(=O)O)O2)NC[C@H](O)c1cccc(Cl)c1,1.22%
10,NC(CP(=O)(O)O)C(=O)O (stereo not given),5.89%
11,C[C@]12Cc3cn4c(nc3C=C1CCC1C2CC[C@@]2(C)[C@H]1CC[C@@]2(O)C#N)nc1ccccc14 (stereo not given in full),72.1% (active)
12,CN(N=O)c1cc(O)ccc1O,2.32%
13,COc1cc(CCN)ccc1O,2.21%
14,CCCN(CCC)CCc1ccc(O)c(O)c1,0.931%
15,CC12NC(Cc3ccccc31)c1ccccc12 (stereo not given),2.33%
16,NCCc1c[nH]c2ccc(C(N)=O)cc12,4.98%
17,CCOC(=O)c1ncn2c1[C@@H]1CCCN1C(=O)c1cc(OC)ccc1-2,6.1%
18,CC1=NN=C(c2ccc(N)cc2)c2cc3c(cc2C1)OCO3,-2.8%
19,O=C1NCN(c2ccccc2)C12CCN(CC1COc3ccccc3O1)CC2 (stereo not given),6.88%
20,CCN(CC)c1ncnc2c1ncn2[C@@H]1O[C@H](COP(=O)(O)OP(=O)(O)C(Br)(Br)P(=O)(O)O)[C@@H](O)[C@H]1O,-12.6%
